Test results published in PubChem BioAssay (EPA / NIEHS).
Where “and” joins values, the source holds several entries; their conditions need not be identical. Identical values can stand only once. Inconclusive results are not listed. Calls of active or inactive are those of the source. The calls were made as follows, unless noted: active = hit-call score of the fitted dose curve at least 0.9, where 1 is the maximum; inactive = score below 0.9.

How the values were obtained:
[1] = CCTE_Simmons_MITO_basal_resp_rate: CCTE's HepG2 Seahorse XF Respirometric Screening Assay at Basal Respiratory State, Simmons Lab (AID 2284001); details: actives raise or lower the signal
Outline: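 Basal-phase OCR of HepG2 cells on a Seahorse XF96, analysed by bidirectional fit relative to DMSO vehicle; chemicals at 7 concentrations, 125 nM–100 uM final; three biological replicates; fenpyroximate and 2,4-dinitrophenol positive controls.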

[2] = CCTE_Simmons_MITO_max_resp_rate: CCTE's HepG2 Seahorse XF Respirometric Screening Assay at Maximal Respiratory State [uncoupled], Simmons Lab (AID 2284002); details: actives raise or lower the signal
Outline: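 HepG2, Seahorse XF96, maximal OCR post-FCCP. Cpd 125 nM–100 uM final (7 conc), n=3 biological. Kinetic reads every 6 min (3 min mix/3 min measure) over 72 min; fit bidirectional vs DMSO.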

[3] = CCTE_Simmons_MITO_inhib_resp_rate: CCTE's HepG2 Seahorse XF Respirometric Screening Assay at Inhibited Respiratory State [full ETC block], Simmons Lab (AID 2284006); details: actives raise or lower the signal
Outline: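 Test chemicals at seven final concentrations (125 nM–100 uM) in three biological replicates, with DMSO as vehicle. HepG2 oxygen consumption was then tracked on a Seahorse XF96 for 72 min through FCCP and rotenone/antimycin A phases, with the inhibited-phase rate as the endpoint.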

[4] = CCTE_Simmons_MITO_viability: CellTiter-Glo Viability Assessment for CCTE's HepG2 Seahorse XF Respirometric Screening Assay [post-hoc], Simmons Lab (AID 2284007; active = hit-call score of the fitted dose curve at least 0.9, where 1 is the maximum;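 as to AC50: cells exposed to chemical for 90 min before the ATP read; actives lower ATP signal relative to DMSO baseline meaning reduced viability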)
Outline: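 Post-hoc viability check on the HepG2 respirometry plates: luciferase-based ATP signal measured once, after 90 min compound exposure spanning 125 nM–100 uM final. Activity was referenced to DMSO as baseline.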

[5] = CCTE_Shafer_MEA_acute_spike_number: CCTE's Neural Acute Assay for Total Number of Spikes, Shafer Lab (AID 2284008);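 as to AC50: curve fitted for decrease in spike count so AC50 reflects inhibitors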
Outline: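 Rat cortical cultures, DIV 13/15, 37 C. 40 min baseline rec, cpd 0.03-40 uM, 40 min post-dose rec. Band-pass 300-5000 Hz, spike threshold 8x rms; % change in spike count per well, DMSO neg ctrl, loss-of-signal fit.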

[6] = CCTE_Shafer_MEA_acute_firing_rate_mean: CCTE's Neural Acute Assay for Mean Firing Rate, Shafer Lab (AID 2284009);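 also: analyzed for loss of signal so actives lower firing rate relative to DMSO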
Outline: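 Rat cortical neuron cultures matured to DIV 13 or 15, equilibrated 20 min at 37 C, then recorded 40 min for baseline. Compound (0.03-40 uM) added and a further 40 min recorded; percent change in mean firing rate calculated per well.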

[7] = CCTE_Harrill_HTTr_Viability_MCF7: CCTE's 6-hour Cell Viability Assessment for the High-Throughput Transcriptomics (HTTr) Platform, in MCF-7 cells cultured in DMEM + 10% fetal bovine serum, Harrill Lab (AID 2284010)
Outline: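 Eight-point concentration series, six-hour exposure. Propidium iodide exclusion imaged to assess membrane integrity as a cytotoxicity readout; bidirectional fitting was done with DMSO as negative control and activity baseline.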

[8] = CCTE_Harrill_HTTr_Apoptosis_MCF7: CCTE's 6-hour Apoptosis Assessment for the High-Throughput Transcriptomics (HTTr) Platform, in MCF-7 cells cultured in DMEM + 10% fetal bovine serum, Harrill Lab (AID 2284011)
Outline: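 Read-out: CellEvent Caspase 3/7 Green signal by high content imaging, gain-of-signal indicating apoptosis. MCF-7 cells, DMEM + 10% FBS, eight-point dilution series, 6 h exposure. Curves fitted bidirectionally relative to DMSO negative control.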

[9] = CCTE_Shafer_MEA_acute_burst_number: CCTE's Neural Acute Assay for Single-Electrode Bursts, Shafer Lab (AID 2284013)
Outline: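 Percent change in single-electrode burst number per well, from 40-min recordings taken before and after adding compound (0.03-40 uM) to primary rat cortical neurons on MEA plates at DIV 13 or 15, 37 C.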

[10] = CCTE_Shafer_MEA_acute_burst_duration_mean: CCTE's Neural Acute Assay for Mean Burst Duration, Shafer Lab (AID 2284014);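 also: hits are decreases in mean burst duration relative to DMSO controls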
Outline: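 Rat cortical cultures, DIV 13/15; 40 min baseline, then 40 min with compound (0.03-40 uM), 37 C. Spikes: 300-5000 Hz band-pass, 8x rms threshold. Read-out: % change in mean single-electrode burst duration, DMSO-referenced, loss direction.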

[11] = CCTE_Shafer_MEA_acute_per_burst_spike_number_mean: CCTE's Neural Acute Assay for Average Number of Spikes Per Burst, Shafer Lab (AID 2284015);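 also: hits are decreases in mean spikes per burst versus baseline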
Outline: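 Primary rat cortical neurons on 48-well MEA plates, treated on DIV 13 or 15 at 0.03-40 uM. Spontaneous activity recorded 40 min before and 40 min after compound at 37 C; percent change in mean spikes per single-electrode burst per well, fitted in the loss direction versus DMSO.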

[12] = CCTE_Shafer_MEA_acute_interburst_interval_mean: CCTE's Neural Acute Assay for Mean Interburst Interval, Shafer Lab (AID 2284016);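 also: percent change of mean interburst interval versus each well's own pre-dose baseline; curves fitted for decrease in interburst interval relative to DMSO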
Outline: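 Primary rat cortical neurons on 16-electrode MEA wells were recorded 40 min at baseline on DIV 13 or 15, then 40 min after compound (0.03-40 uM), at 37 C. Value is percent change in mean interburst interval per well, DMSO as negative control.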

[13] = CCTE_Shafer_MEA_acute_burst_percentage_mean: CCTE's Neural Acute Assay for Percentage of Spikes in a Burst, Shafer Lab (AID 2284017);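 as to AC50: curve fitted for loss of signal so potency reflects decreased burst percentage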
Outline: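 Primary rat cortical neurons on 16-electrode MEA wells; 40 min baseline recorded at DIV 13 or 15, then 40 min after compound (0.03-40 uM) at 37 C. Well-mean fraction of spikes in single-electrode bursts; percent change from baseline, DMSO as negative control.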

[14] = CCTE_Shafer_MEA_acute_burst_percentage_std: CCTE's Neural Acute Assay for Standard Deviation of Burst Percentage, Shafer Lab (AID 2284018);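 also: fitted in the negative direction so actives lower burst percentage SD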
Outline: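 Rat primary cortical neurons on 48-well MEAs, DIV 13 or 15, 37 C. 40-min baseline then 40-min recording with compound (0.03-40 uM); well-level SD of per-electrode burst spike percentage, expressed as percent change from baseline.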

[15] = CCTE_Shafer_MEA_acute_per_network_burst_electrodes_number_mean: CCTE's Neural Acute Assay for Mean Number of Electrodes in a Network Burst, Shafer Lab (AID 2284021);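 also: curves fitted for decreases only so hits reduce electrodes per burst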
Outline: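 Readout: % change in mean electrodes active per network burst, post- vs pre-treatment, each well. Spikes detected at 8x rms noise after 300-5000 Hz band-pass; rat cortical cultures, DIV 13/15, compounds 0.03-40 uM, DMSO baseline.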

[16] = CCTE_Shafer_MEA_acute_cross_correlation_area: CCTE's Neural Acute Assay for Area of Cross Correlation, Shafer Lab (AID 2284024);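 also: area under pooled inter-electrode spike cross-correlation near zero lag as percent change from own baseline; curves fitted for loss of cross-correlation area so actives lower synchrony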
Outline: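 Rat cortical cultures, DIV 13/15, MEA; spikes detected at 8x rms noise (300-5000 Hz band-pass). Compound 0.03-40 uM, ≥3 wells each. Readout: % change in pooled inter-electrode cross-correlation area vs own baseline; DMSO negative control.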

[17] = CCTE_Shafer_MEA_acute_synchrony_index: CCTE's Neural Acute Assay for Synchrony, Shafer Lab (AID 2284027);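 also: network synchrony index of spontaneous spiking in primary rat cortical neurons on MEAs; fitted for loss of signal so actives lower synchrony relative to DMSO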
Outline: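 Acute exposure of rat primary cortical neurons (DIV 13 or 15) at 0.03-40 uM. Synchrony index, 40 min before vs after, as % change relative to DMSO control.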

[18] = molecular target: Estrogen receptor (Homo sapiens) (UniProt P03372); experiment: CCTE_Deisenroth_AIME_384WELL_LUC_Active: CCTE's 384-well Estrogen Receptor Transactivation Assay with AIME metabolic competence (ERTA luciferase; metabolism positive), Deisenroth Lab (AID 2284030; active = hit-call score of the fitted dose curve at least 0.9, where 1 is the maximum)
Sequence of Estrogen receptor (Homo sapiens) (P03372 whole entry, looked up): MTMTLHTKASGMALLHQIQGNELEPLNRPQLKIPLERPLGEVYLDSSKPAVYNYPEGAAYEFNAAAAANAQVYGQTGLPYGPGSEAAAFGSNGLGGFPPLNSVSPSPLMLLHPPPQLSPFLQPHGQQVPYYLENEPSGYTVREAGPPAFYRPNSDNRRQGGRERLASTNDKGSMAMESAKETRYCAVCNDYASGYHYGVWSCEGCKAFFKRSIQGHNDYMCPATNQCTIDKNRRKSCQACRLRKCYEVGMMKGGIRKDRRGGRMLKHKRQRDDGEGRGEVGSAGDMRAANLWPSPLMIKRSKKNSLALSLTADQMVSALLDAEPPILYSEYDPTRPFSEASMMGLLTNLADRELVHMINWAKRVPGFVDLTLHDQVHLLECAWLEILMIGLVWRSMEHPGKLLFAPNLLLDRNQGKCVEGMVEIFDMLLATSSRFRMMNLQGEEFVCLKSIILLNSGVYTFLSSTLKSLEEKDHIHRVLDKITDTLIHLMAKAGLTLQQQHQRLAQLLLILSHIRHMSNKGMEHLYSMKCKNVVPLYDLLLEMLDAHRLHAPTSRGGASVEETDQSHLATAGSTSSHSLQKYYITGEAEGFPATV
Outline: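 Readout: bioluminescent luciferase induction in VM7Luc4E2 cells 24 hour after receiving medium from a 2 h rat hepatic S9 (induced, alginate microsphere) metabolism step. Concentrations 0.002 - 200 uM; activity scaled to 17beta-estradiol positive control.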

[19] = CCTE_Harrill_HTTr_CellCount_MCF7: CCTE's Cell Proliferation Assessment for the High-Throughput Transcriptomics (HTTr) Platform, Harrill Lab (AID 2284012; active = hit-call score of the fitted dose curve at least 0.9, where 1 is the maximum;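 also: count of Hoechst-stained nuclei per well by high-content imaging in MCF-7 cells; cells exposed to compound for six hours; intended direction is loss of nuclei count meaning fewer cells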)
Outline: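 For this full-screen endpoint, MCF-7 cultures received eight compound dilutions for six hours. Well nuclei counts from Hoechst imaging were analyzed relative to DMSO.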

[20] = molecular target: Ratio of Nucleoli Translocation and Cytoplasm, AR (gene 367) (UniProt P10275); experiment: UPITT_HCI_U2OS_AR_TIF2_Nucleoli_Cytoplasm_Ratio_Agonist: University of Pittsburgh U2OS Androgen Receptor-Transcriptional Intermediary Factor 2 (AR-TIF2) Agonism High Content Imaging Assay for Ratio of Nucleoli Translocation and Cytoplasm (AID 2284000; active = hit-call score of the fitted dose curve at least 0.9, where 1 is the maximum;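 also: hits raise the red nucleolar to cytoplasm ratio above vehicle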)
Sequence of Ratio of Nucleoli Translocation and Cytoplasm, AR (gene 367) (P10275 whole entry, looked up): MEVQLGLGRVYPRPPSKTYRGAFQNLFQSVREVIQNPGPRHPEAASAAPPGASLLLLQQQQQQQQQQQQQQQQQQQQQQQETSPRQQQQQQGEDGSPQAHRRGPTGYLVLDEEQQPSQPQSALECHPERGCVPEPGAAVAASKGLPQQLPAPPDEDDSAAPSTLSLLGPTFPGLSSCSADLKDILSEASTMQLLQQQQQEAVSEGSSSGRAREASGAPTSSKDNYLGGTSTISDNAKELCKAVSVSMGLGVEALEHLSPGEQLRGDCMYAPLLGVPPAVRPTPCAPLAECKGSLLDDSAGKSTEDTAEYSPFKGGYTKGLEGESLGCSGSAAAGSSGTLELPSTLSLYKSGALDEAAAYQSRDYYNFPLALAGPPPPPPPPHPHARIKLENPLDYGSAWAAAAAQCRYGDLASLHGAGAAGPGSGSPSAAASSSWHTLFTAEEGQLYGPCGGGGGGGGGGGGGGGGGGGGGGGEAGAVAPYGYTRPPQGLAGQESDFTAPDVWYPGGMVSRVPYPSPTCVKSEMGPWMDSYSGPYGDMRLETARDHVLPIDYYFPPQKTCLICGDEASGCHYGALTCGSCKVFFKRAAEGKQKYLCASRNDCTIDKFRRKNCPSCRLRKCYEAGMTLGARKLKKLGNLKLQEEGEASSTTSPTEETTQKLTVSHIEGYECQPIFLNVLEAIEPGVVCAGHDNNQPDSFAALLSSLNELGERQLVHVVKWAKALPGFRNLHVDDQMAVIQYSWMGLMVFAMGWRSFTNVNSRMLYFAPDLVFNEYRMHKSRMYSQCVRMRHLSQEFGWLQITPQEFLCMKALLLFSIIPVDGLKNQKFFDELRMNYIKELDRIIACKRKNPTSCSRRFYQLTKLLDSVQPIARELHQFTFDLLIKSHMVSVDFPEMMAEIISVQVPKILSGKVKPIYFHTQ
Outline: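 Human osteosarcoma U2OS line, AR-RFP plus TIF2-GFP; compounds 0.195–50 uM final, 0.5% DMSO. Readout: nucleolar/cytoplasmic RFP ratio by HCI, positive direction vs DMSO baseline.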

Measured: AC50

CCC(C)Nc1c([N+](=O)[O-])cc(C(C)(C)C)cc1[N+](=O)[O-] (centres undefined)
active: [14] 0.935 µM | [18] 11.1 µM
not listed: [19] | [20]
inactive: all other assays above

N#Cc1c(Cl)c(Cl)c(Cl)c(C#N)c1Cl
active: [1] 22.9 µM | [4] 20 µM | [13] 6.9 µM
not listed: [18] | [20]
inactive: all other assays above

Cc1[nH]c(=O)n(C(C)(C)C)c(=O)c1Cl
inactive: [20] | [7] | [8] | [19] | [18]

Oc1ccc(Cl)cc1Cc1ccccc1
active: [1] 18.3 µM and 24 µM | [2] 32.8 µM and 41.5 µM | [5] 1.07 µM | [6] 1.08 µM | [9] 0.814 µM | [13] 2.55 µM | [14] 8.33 µM | [15] 8.31 µM | [16] 0.457 µM | [17] 5.05 µM
inactive: [3] | [4] | [7] | [8] | [19] | [10] | [11] | [12]

O=[N+]([O-])/N=C1\NCCN1Cc1ccc(Cl)nc1
not listed: [1] | [2] | [3] | [4] | [18]
inactive: all other assays above

C[C@H]1[C@H](c2ccc(Cl)cc2)SC(=O)N1C(=O)NC1CCCCC1
active: [5] 13 µM | [6] 13.1 µM | [9] 10.3 µM | [10] 20 µM | [11] 17.2 µM | [12] 28.7 µM | [13] 19.8 µM | [14] 28.4 µM | [17] 20 µM
inactive: [20] | [7] | [8] | [15] | [16] | [18]

CNC(=O)CSP(=S)(OC)OC
not listed: [1] | [2] | [3] | [4] | [18] | [20]
inactive: all other assays above

COP(=O)(OC)OC=C(Cl)Cl
inactive: [7] | [8] | [18]

OCCOc1ccccc1
inactive: [7] | [8]
active: [18] 34 µM

COc1nn(CSP(=S)(OC)OC)c(=O)s1
inactive: [7] | [8] | [19]

COP(=S)(OC)Oc1ccc(SC)c(C)c1
inactive: [7] | [8] | [10] | [11] | [12] | [15] | [16]
active: [5] 7.7 µM | [6] 7.7 µM | [9] 6.28 µM | [13] 29.1 µM | [14] 33.2 µM | [17] 29.1 µM

CC(C)OC(=O)Nc1cccc(Cl)c1
inactive: [6] | [7] | [8] | [9] | [10] | [11] | [12] | [14] | [16]
active: [5] 10.2 µM | [13] 20 µM | [15] 20 µM | [17] 20 µM

CCc1ccc(C(=O)NN(C(=O)c2cc(C)cc(C)c2)C(C)(C)C)cc1
inactive: [7] | [8] | [18]

CCN(CC)C(=O)SCc1ccc(Cl)cc1
inactive: [7] | [8] | [19]

CC(C)(C)C(O)C(Oc1ccc(Cl)cc1)n1cncn1 (centres undefined)
inactive: [7] | [8]

Clc1ccccc1-c1nnc(-c2ccccc2Cl)nn1
not listed: [1] | [2] | [3] | [4] | [19] | [20]
inactive: all other assays above

O=C(NC(=O)c1c(F)cccc1F)Nc1ccc(OC(F)(F)C(F)OC(F)(F)F)c(Cl)c1 (centres undefined)
inactive: [7] | [8] | [19]

O=C(Nc1ccccc1)Nc1cnns1
inactive: [7] | [8] | [19]

N#CN
not listed: [1] | [2] | [3] | [4] | [18] | [19] | [20]
inactive: all other assays above
